# Experimental data reported in PubChem BioAssay (Tox21).
# Unmarked numbers belong to inactive results. Records with an inconclusive call do not appear. Entries that show only a call come without a potency. Active and inactive are the calls of the source. Unless noted, calls follow the shape of the dose curve; as a rule, active = well fitted curve in the direction sought with a large enough effect in the repeat runs; inconclusive = weak or mixed curves; inactive = no such curve, though single readings can be large; an effect the other way counts as inactive or inconclusive.
# Key:
# [1] = qHTS assay for small molecule disruptors of the mitochondrial membrane potential (AID 720635); also: potency is read from the fitted curve at half-maximal effect
# Summary of the method: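 HepG2 cells (2,000/well) attached overnight at 37C, then took compound for 1 hr at 37C, 5% CO2. Mito-MPS dye was added for 30 min; fluorescence was read at 490/535 nm (monomers) and 540/590 nm (aggregates).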
# [2] = molecular target: Glucocorticoid receptor (Homo sapiens) (UniProt P04150); test: qHTS assay to identify small molecule antagonists of the glucocorticoid receptor (GR) signaling pathway (AID 720692; active = well fitted inhibition curve with a large enough effect in the signal ratio in the repeat runs, not every such curve was filed as active; the % refers to the signal ratio; also: potency is read from the fitted curve at half-maximal effect)
# Summary of the method: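 Fluorescence from cleaved LiveBLAzer B/G FRET substrate reports GRE-driven beta-lactamase in HeLa cells; compounds are tested against 5 nM dexamethasone (final) over 18 h at 37 C, substrate incubation 2 h at room temperature.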
# [3] = molecular target: Estrogen receptor (Homo sapiens) (UniProt P03372); test: qHTS assay to identify small molecule antagonists of the estrogen receptor alpha (ER-alpha) signaling pathway (AID 743069; active = well fitted curve in the direction sought with a large enough effect in the signal ratio in the repeat runs, not every such curve was filed as active; the % refers to the signal ratio)
# Summary of the method: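 HEK293 cells stably carrying an ER-alpha-UAS-bla beta-lactamase reporter were pre-cultured overnight in 2% charcoal-stripped FBS medium. Test compounds in DMSO were added together with 17beta-estradiol for 18 hr at 37C. Read-out was fluorescence after 2 hr with LiveBLAzer B/G FRET substrate at room temperature.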
# [4] = molecular target: Nuclear receptor subfamily 1 group I member 2 (Rattus norvegicus) (UniProt Q9R1A7); test: Rat pregnane X receptor (rPXR) activation by small molecules, qHTS assay (AID 1346983); conditions: rPXR luciferase reporter cells, One-Glo luminescence, 24 h; max activation: stronger effect = higher value; also: nearly all actives have a fitted effect of over 20% in size
# Summary of the method: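 Cell-based rPXR luciferase reporter assay, 2,000 cells per well, rested 5hr at 37 C before compound addition in DMSO, then 24 hr at 37 C. One-Glo reagent was added and luminescence read after 30 min at room temperature.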
# [5] = molecular target: Nuclear receptor subfamily 1 group I member 2 (Homo sapiens) (UniProt O75469); test: Human pregnane X receptor (PXR) activation by small molecules, qHTS assay (AID 1346985); also: nearly all actives have a fitted effect of over 40% in size; also: potency is read from the fitted curve at half-maximal effect
# Summary of the method: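 DPX-2 cells (HepG2 co-transfected with a PXR response element and a CYP3A4-promoter luciferase construct) were seeded at 2,000 per well, rested 5 hr at 37C, then exposed to DMSO-dissolved compounds for 24 hr. Activation was read as luciferase luminescence.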
# [6] = molecular target: Androgen receptor (Homo sapiens) (UniProt P10275); test: qHTS assay to identify small molecule antagonists of the androgen receptor (AR) signaling pathway (AID 743035; active = well fitted inhibition curve with a large enough effect in the signal ratio in the repeat runs, not every such curve was filed as active; the % refers to the signal ratio; also: potency is read from the fitted curve at half-maximal effect)
# Summary of the method: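 Cell line: GeneBLAzer AR-UAS-bla GripTite (HEK293). Stimulus: R1881 added after compound. Exposure: 16 h, 37C, 5% CO2. Readout: LiveBLAzer B/G FRET fluorescence after 2 h at room temperature.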
# [7] = molecular target: Androgen receptor (Homo sapiens) (UniProt P10275); test: qHTS assay to identify small molecule antagonists of the androgen receptor (AR) signaling pathway using the MDA cell line (AID 743042; also: nearly all actives have a fitted effect of over 55% in size; also: potency is read from the fitted curve at half-maximal effect)
# Summary of the method: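 MDA-kb2 cells (human breast carcinoma, stably carrying an MMTV-luciferase reporter responsive to AR and GR) were plated at 3,000 cells/well and preincubated 5 hr at 37C, then given compound plus R1881 agonist for 16 h. ONE-Glo luminescence was read.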
# [8] = molecular target: Glucocorticoid receptor (Homo sapiens) (UniProt P04150); test: qHTS assay to identify small molecule agonists of the glucocorticoid receptor (GR) signaling pathway (AID 720691; active = well fitted activation curve with a large enough effect in the signal ratio in the repeat runs, not every such curve was filed as active; the % refers to the signal ratio)
# Summary of the method: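 Beta-lactamase reporter activity, read as fluorescence intensity, was measured in GR-bla HeLa cells exposed to compounds for 18 h at 37 C and then loaded with LiveBLAzer B/G FRET substrate for 2 h at room temperature.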
# [9] = molecular target: Androgen receptor (Homo sapiens) (UniProt P10275); test: qHTS assay to identify small molecule agonists of the androgen receptor (AR) signaling pathway using the MDA cell line (AID 743040; also: nearly all actives have a fitted effect of over 20% in size; also: potency is read from the fitted curve at half-maximal effect)
# Summary of the method: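 MDA-kb2 breast carcinoma cells stably carrying an MMTV-driven luciferase reporter (AR- and GR-responsive) were seeded and held 5 h at 37C, 0% CO2, then exposed to compounds in DMSO for 16 h. Luminescence was read 30 min after ONE-Glo addition.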
# [10] = molecular target: Acetylcholinesterase (Homo sapiens) (UniProt P22303); test: Acetylcholinesterase (AChE) small molecule antagonists: enzyme-based qHTS assay with human liver microsomes (AID 1347399; calls by dose curve; also: nearly all actives have a fitted effect of over 60% in size); conditions: Potency: qHTS inhibition; outcome: qHTS inhibition
# Summary of the method: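 Recombinant human AChE (50 mU/mL in the enzyme mix) and human liver microsomes (0.25 mg/mL final) were preincubated with compound and NADPH (0.25 mg/mL final) for 30 min at 37 C. Acetylthiocholine/DTNB was then added; thiocholine was read colorimetrically after 10 min at room temperature.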
# Sequence of Estrogen receptor (Homo sapiens) (P03372 whole entry, looked up): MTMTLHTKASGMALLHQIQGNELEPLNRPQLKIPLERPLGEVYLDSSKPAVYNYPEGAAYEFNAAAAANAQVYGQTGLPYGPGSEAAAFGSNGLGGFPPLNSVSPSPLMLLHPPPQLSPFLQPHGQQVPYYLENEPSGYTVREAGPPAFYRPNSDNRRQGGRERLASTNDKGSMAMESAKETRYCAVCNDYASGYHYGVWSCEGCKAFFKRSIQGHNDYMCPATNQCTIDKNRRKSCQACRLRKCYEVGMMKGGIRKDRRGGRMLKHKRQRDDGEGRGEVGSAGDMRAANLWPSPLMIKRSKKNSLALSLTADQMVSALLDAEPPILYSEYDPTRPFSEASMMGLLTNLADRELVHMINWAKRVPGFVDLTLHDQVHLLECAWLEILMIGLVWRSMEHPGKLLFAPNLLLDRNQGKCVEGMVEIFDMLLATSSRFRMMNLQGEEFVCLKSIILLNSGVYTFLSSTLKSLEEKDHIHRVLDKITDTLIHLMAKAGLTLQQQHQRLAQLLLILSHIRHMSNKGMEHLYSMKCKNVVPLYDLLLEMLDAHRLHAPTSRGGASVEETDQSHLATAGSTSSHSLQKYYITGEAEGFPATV
# Sequence of Nuclear receptor subfamily 1 group I member 2 (Rattus norvegicus) (Q9R1A7 whole entry, looked up): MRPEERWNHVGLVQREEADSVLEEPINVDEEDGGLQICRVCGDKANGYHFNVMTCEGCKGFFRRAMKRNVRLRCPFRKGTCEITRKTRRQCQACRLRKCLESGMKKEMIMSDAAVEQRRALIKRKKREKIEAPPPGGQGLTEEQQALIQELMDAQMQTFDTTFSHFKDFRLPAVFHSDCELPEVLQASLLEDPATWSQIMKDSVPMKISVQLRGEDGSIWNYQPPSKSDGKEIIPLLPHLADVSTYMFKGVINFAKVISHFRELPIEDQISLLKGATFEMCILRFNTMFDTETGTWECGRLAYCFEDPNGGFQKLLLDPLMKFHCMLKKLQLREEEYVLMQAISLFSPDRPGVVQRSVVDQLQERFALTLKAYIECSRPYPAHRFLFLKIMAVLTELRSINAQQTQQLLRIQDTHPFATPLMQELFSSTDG
# Sequence of Glucocorticoid receptor (Homo sapiens) (P04150 whole entry, looked up): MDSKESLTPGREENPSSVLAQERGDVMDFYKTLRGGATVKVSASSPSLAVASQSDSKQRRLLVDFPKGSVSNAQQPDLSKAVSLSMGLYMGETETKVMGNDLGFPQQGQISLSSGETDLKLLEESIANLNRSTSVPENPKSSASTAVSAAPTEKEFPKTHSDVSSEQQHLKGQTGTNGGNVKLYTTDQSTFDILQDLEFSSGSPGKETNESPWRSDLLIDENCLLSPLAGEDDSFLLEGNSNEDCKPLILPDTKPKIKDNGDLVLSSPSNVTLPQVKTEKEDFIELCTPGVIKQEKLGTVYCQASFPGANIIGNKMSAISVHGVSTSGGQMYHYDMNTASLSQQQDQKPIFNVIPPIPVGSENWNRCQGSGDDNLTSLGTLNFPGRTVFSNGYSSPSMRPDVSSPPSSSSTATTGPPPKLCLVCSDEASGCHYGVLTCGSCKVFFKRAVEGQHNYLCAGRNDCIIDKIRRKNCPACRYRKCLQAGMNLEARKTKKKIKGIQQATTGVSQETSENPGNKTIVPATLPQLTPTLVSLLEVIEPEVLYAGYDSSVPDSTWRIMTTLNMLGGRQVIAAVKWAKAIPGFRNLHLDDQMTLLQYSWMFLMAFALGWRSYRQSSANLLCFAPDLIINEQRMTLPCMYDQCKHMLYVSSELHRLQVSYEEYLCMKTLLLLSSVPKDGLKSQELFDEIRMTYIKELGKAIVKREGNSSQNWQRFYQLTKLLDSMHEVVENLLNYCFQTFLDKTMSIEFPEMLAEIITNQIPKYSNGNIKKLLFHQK
# Sequence of Androgen receptor (Homo sapiens) (P10275 whole entry, looked up): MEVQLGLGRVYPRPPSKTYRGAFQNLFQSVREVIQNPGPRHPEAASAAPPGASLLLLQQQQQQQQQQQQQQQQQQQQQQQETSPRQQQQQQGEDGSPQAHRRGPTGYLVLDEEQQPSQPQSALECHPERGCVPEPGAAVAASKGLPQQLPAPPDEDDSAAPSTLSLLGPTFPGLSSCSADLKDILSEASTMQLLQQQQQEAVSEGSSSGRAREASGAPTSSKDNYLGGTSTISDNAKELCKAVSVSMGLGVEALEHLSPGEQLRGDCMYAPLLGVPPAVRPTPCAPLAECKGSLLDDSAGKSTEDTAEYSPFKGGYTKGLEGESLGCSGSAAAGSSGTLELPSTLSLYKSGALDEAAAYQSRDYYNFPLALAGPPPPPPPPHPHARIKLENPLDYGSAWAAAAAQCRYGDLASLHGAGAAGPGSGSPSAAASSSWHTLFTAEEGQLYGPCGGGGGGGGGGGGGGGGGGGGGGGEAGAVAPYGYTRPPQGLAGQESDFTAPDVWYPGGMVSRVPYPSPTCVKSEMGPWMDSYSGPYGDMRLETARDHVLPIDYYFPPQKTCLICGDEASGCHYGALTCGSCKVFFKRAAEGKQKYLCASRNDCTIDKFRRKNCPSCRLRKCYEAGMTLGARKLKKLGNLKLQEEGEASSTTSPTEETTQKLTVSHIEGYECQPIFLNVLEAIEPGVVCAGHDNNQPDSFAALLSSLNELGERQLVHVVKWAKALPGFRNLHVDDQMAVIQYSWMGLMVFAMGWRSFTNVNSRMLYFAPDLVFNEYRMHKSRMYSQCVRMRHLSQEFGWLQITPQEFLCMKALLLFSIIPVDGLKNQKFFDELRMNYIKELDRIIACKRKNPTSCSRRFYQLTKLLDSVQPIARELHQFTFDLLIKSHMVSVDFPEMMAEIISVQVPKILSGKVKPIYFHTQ
# Sequence of Acetylcholinesterase (Homo sapiens) (P22303 whole entry, looked up): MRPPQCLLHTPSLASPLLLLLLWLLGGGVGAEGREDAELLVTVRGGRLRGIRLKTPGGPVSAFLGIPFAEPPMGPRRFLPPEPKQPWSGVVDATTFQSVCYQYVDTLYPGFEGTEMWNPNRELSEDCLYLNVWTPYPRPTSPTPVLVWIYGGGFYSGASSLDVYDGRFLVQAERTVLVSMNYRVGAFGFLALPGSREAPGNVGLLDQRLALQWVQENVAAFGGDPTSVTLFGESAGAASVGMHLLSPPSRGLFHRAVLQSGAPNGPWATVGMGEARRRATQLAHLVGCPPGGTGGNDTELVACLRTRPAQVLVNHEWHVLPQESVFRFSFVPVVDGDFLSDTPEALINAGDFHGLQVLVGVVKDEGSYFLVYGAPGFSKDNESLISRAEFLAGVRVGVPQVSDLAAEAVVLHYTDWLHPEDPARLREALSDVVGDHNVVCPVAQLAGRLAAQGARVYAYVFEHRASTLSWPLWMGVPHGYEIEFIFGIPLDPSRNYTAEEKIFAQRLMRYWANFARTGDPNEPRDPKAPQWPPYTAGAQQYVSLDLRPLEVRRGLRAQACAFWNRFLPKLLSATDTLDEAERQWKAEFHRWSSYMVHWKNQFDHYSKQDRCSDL
smiles,measurement,setting,value
CCON=O,Potency,[1],inactive
same,Potency,[2],inactive
same,Potency,[3],inactive
same,max activation,[4],-2.18%
same,Potency,[5],inactive
C[C@@H](Cc1ccccc1)NCCC(c1ccccc1)c1ccccc1,Potency,[3],inactive
F/C(COc1ccc2c(c1)[nH]c1ccccc12)=C1/CN2CCC1CC2,Potency,[5],22.4 µM (active)
C[C@]12CC[C@H]3[C@@H](CCC4=CC(=O)CC[C@@]43C)[C@@H]1CC[C@H]2O,Potency,[2],4.25 µM (active)
CO[C@H]1[C@@H](O)C[C@H](O[C@H]2[C@@H](O)C[C@H](O[C@H]3[C@@H](O)C[C@H](O[C@H]4CC[C@@]5(C)[C@H](CC[C@@H]6[C@@H]5C[C@@H](O)[C@]5(C)[C@@H](C7=CC(=O)OC7)CC[C@]65O)C4)O[C@@H]3C)O[C@@H]2C)O[C@@H]1C,Potency,[1],0.699 µM (active)
same,Potency,[6],0.338 µM (active)
same,Potency,[7],1.68 µM (active)
same,Potency,[5],inactive
CN(C)CCCCCCN(C)C (tested in a mixture with another compound),Potency,[1],inactive
same,Potency,[8],inactive
same,Potency,[2],inactive
same,max activation,[4],-5.32%
Clc1ccc(C(Cn2ccnc2)OCc2csc3c(Cl)cccc23)c(Cl)c1 (centres undefined),Potency,[2],inactive
same,Potency,[9],inactive
CCN1C[C@]2(COC)[C@H](O)C[C@H](OC)[C@@]34[C@@H]5C[C@@]6(O)[C@H](OC(=O)c7ccccc7)[C@@H]5[C@@](OC(C)=O)([C@@H]([C@H](OC)[C@H]23)[C@@H]14)[C@@H](O)[C@@H]6OC,Potency,[1],inactive
same,Potency,[3],inactive
same,max activation,[4],-1.75%
same,Potency,[5],inactive
C[C@]12CC[C@H](O)C[C@H]1CC[C@@H]1[C@@H]2CC[C@]2(C)[C@@H](c3ccc(=O)oc3)C[C@H]3O[C@]132,Potency,[6],6.01 µM (active)
same,Potency,[7],21.1 µM (active)
same,Potency,[5],3.98 µM (active)
COc1ccc2c3c1O[C@H]1C(=O)CC[C@H]4[C@@H](C2)N(C)CC[C@]314,Potency,[5],inactive
CCC(C)(S(=O)(=O)CC)S(=O)(=O)CC,Potency,[3],inactive
same,Potency,[5],inactive
NCCNCCNCCNCCN,Potency,[10],inactive
NC1=NC(=O)N2CC12 (centres undefined),Potency,[3],inactive
same,Potency,[5],inactive
O=C1OC2(c3cc(Br)c(O)cc3Oc3c2cc(Br)c(O)[c]3[Hg])c2ccccc21 (centres undefined),Potency,[8],inactive
same,Potency,[2],inactive
same,Potency,[3],inactive
same,Potency,[5],inactive
CN(C)[C@H](Cc1ccccc1)c1ccccc1,Potency,[1],inactive
same,Potency,[8],inactive
same,Potency,[5],inactive
O=C1C=C2C=C[C@@H]3C[C@@]2(O1)[C@H]1CCCCN31,Potency,[2],4.25 µM (active)
OC(c1ccccc1)(c1ccccc1)C1CN2CCC1CC2 (centres undefined),Potency,[2],inactive
same,Potency,[6],inactive
same,Potency,[9],26.6 µM (active)
same,Potency,[7],inactive
same,Potency,[3],inactive
same,max activation,[4],17.5%
same,Potency,[5],inactive
Oc1ccc2c3c1O[C@H]1[C@@H](O)CC[C@@]4(O)[C@@H](C2)N(CC2CCC2)CC[C@]314,Potency,[8],inactive
same,Potency,[2],inactive
same,Potency,[7],inactive
same,max activation,[4],-0.605%
same,Potency,[5],inactive
CC(C)[C@@]1(NC(=O)[C@@H]2C[C@@H]3c4cccc5[nH]cc(c45)C[C@H]3N(C)C2)O[C@@]2(O)[C@@H]3CCCN3C(=O)[C@H](Cc3ccccc3)N2C1=O,Potency,[1],0.841 µM (active)
same,Potency,[2],inactive
same,max activation,[4],-8.17%
